Consider 90 compounds from paper PMC4336329 (PLoS ONE, 2015).

Each structure is given as a SMILES string. About 2,200 (0.71%) of roughly 310,000 compounds showed an effect of 50% or more. The effect is printed as a negative number. What follows is part of a selection rich in strong results, with near analogues and random picks from the rest.

Sequence of human ether-à-go-go-related gene (hERG) potassium channel (Q12809 whole entry, looked up): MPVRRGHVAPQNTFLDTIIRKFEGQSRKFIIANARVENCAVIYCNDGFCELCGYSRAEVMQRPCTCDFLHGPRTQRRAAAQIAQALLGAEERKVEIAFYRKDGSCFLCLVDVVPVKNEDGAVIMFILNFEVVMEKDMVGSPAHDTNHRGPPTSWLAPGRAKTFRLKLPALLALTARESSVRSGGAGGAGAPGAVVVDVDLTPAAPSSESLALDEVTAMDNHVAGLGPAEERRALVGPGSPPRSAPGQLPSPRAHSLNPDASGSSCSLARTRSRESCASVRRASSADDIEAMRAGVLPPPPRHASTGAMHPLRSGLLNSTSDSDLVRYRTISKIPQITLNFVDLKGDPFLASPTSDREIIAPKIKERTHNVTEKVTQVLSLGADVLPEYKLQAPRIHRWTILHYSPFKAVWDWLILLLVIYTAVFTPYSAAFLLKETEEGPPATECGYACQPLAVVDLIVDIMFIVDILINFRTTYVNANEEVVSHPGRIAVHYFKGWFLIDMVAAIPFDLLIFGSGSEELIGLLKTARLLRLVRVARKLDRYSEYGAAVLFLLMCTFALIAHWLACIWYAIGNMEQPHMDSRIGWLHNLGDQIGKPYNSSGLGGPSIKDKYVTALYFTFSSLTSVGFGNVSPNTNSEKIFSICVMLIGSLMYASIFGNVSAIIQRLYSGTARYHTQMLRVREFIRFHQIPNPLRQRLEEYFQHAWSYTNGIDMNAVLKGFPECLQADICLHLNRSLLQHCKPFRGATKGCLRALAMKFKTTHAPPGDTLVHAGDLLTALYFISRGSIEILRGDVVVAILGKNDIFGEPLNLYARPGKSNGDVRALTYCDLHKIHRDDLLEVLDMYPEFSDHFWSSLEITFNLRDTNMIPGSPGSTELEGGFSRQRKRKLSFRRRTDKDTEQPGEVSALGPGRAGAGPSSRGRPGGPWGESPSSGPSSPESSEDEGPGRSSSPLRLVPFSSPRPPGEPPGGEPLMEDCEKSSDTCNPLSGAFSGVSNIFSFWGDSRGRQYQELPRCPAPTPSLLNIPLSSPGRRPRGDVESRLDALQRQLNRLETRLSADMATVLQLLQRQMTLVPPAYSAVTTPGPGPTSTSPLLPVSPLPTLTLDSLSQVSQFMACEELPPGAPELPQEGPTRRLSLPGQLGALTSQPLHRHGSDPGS

The test addresses human ether-à-go-go-related gene (hERG) potassium channel (human, UniProt Q12809). The experiment in a line: primary screen, population patch clamp on CHO cells stably expressing hERG; higher = less effect of the substance.
As for `CCOc1cc(/C=N/NC(=O)c2cccnc2)ccc1O`, the “hERG current change (%, negative = inhibition) at 1uM” value stood at 7.47%.
`CCOCCCn1c(=NC(C)=O)c(C#N)cc2c(=O)n3ccccc3nc21`: the “hERG current change (%, negative = inhibition) at 1uM” value is listed as 11.7%.
On to `CCc1ccc2oc(-c3cc(N)ccc3O)nc2c1`, for which the “hERG current change (%, negative = inhibition) at 1uM” value turned out to be 9.06%.
In the case of `COc1cnn(Cc2ccccc2)c(=O)c1SCc1ccccc1` it was -2%; in that of `COc1cccc(C(=O)C2CCCN(Cc3ccc(OC)c(Cn4cncn4)c3)C2)c1` (stereo not drawn), -20.2%.
In the case of `COc1ccc(CN2CCCC(CNC(=O)c3ccc(F)cc3)C2)c(C)c1C` (stereo not drawn), the “hERG current change (%, negative = inhibition) at 1uM” value was -46.2%.
In the case of `Cl.NS(=O)(=O)c1ccc(CCNCc2ccccc2OCc2ccc(Cl)cc2)cc1` it was -70.5%; in that of `Cc1cccc(-n2c(SCC(=O)NC3CCCC3)nnc2-c2ccoc2C)c1`, -68.6%; in that of `c1ccc(-c2c(-c3ccccc3)n(Cc3ccco3)c3ncnc(NCCCn4ccnc4)c23)cc1`, -9.73%.
Regarding `Cc1ccc2cc(CNCCc3ccccc3C)c(=O)[nH]c2c1`, the “hERG current change (%, negative = inhibition) at 1uM” value is -42.9%.
`CCOC(=O)C1=C(c2ccccc2)NC(=O)N(C(C)=O)C1c1cccc([N+](=O)[O-])c1` (stereo not drawn): the “hERG current change (%, negative = inhibition) at 1uM” value is listed as 10.2%.
In the case of `CS(=O)(=O)N1CCN(c2ccccc2NC(=O)c2cc(Br)ccc2Cl)CC1` it was -1.64%; in that of `COc1ccccc1S(=O)(=O)Cc1ccc(C(=O)NCCCN2CCN(c3ccc(F)cc3)CC2)o1`, -68.3%.
As for `COc1ccc(OCC(=O)Nc2ccc3c(c2)OCO3)cc1`, the “hERG current change (%, negative = inhibition) at 1uM” value was 11.7%.
Consider `Cc1ccc(OCC(=O)NNC(=O)CSc2nnc(-c3ccc(C)cc3)n2C)cc1`, for which the “hERG current change (%, negative = inhibition) at 1uM” value worked out at 7.24%.
In the case of `CCC(NS(=O)(=O)c1ccc(C)cc1)C(=O)Nc1ccc(NC(C)=O)cc1` (stereo not drawn) it was -1.54%.
For the compound `O=C(c1ccc(Cl)s1)N1CCCC1`, the “hERG current change (%, negative = inhibition) at 1uM” value came out at 6.35%.
`Cc1nc2c(ccc3nc(NC(=O)c4ccc(S(=O)(=O)N(C)C)cc4)sc32)s1`: the “hERG current change (%, negative = inhibition) at 1uM” value is recorded as 16.4%.
In the case of `CCCC(=O)Nc1c(-c2cccs2)c(=O)c2ccccc2n1C` it was 5.25%; in that of `COc1ccc(CN2CCCC(C(=O)c3cccc(OC(C)C)c3)C2)cc1Cn1cccn1` (stereo not drawn), -3.41%; in that of `COc1ccccc1NC(=O)Nc1ccc(N2CCOCC2)cc1`, 10.4%.
Consider `CCOc1ccccc1-n1c(SCC(=O)Nc2nccs2)nnc1-c1ccoc1C`, for which the “hERG current change (%, negative = inhibition) at 1uM” value is 11.5%.
Regarding `COc1cc(C)nc(N(C)S(=O)(=O)c2ccccc2Cl)n1`, the “hERG current change (%, negative = inhibition) at 1uM” value was 7.72%.
Regarding `NC(=O)c1ccccc1NC(=S)NC(=O)CCc1ccccc1`, the “hERG current change (%, negative = inhibition) at 1uM” value came out at 6.72%.
Then `COc1ccc(CCN2CCCC(CN(C)C(=O)c3ccoc3C)C2)cc1` (stereo not drawn), with 18.4%; and `COc1cc(NC(=O)CN2CCCCCC2)cc(OC)c1`, with 13.5%.
Then `Cn1c(Nc2ccccc2)nc2ccccc21`, with 8.25%.
In the case of `CCN(Cc1nc2ccccc2c(=O)[nH]1)Cc1cc(=O)oc2cc(OC)ccc12` it was -25.6%; in that of `N/C(=N\N=C\c1ccc(O)cc1O)N[N+](=O)[O-]`, 8.72%; in that of `O=C1CC2(CCN(C(=O)c3ccc([N+](=O)[O-])cc3)CC2)Oc2ccccc21`, -87.5%.
For `Cc1cc(CN2CCCC(CNC(=O)c3ccc(F)cc3)C2)cc(C)c1O` (stereo not drawn), the “hERG current change (%, negative = inhibition) at 1uM” value is given as -14.5%.
In the case of `O=C(NC(CC(=O)N1CCN(c2ccccc2)CC1)c1ccccc1)c1ccccc1Cl` (stereo not drawn) it was -19.6%; in that of `Nc1ccccc1SCC1CSc2nc3ccccc3c(=O)n21` (stereo not drawn), -7.26%.
For `CCN(CC)CCOc1nnc(-c2ccc(OC)cc2)c2ccccc12`, the “hERG current change (%, negative = inhibition) at 1uM” value is recorded as -25.1%.
Then `COc1ccc(/C=C(\NC(=O)c2ccccc2)C(=O)N2CCN(C)CC2)cc1`, with -75.2%.
In the case of `COCCNC(=O)NC(=O)COC(=O)C1(c2ccc(Cl)cc2)CC1` it was 6.06%.
Turning to `CCN1CCN(c2ccc(S(=O)(=O)N3CCCCC3)cc2NC(=O)c2ccc(C)o2)CC1`, the “hERG current change (%, negative = inhibition) at 1uM” value is reported as -62.4%.
In the case of `Cc1cc(C)nc(SCc2ccc([N+](=O)[O-])cc2)n1` it was 6.29%.
Then `CCOC(=O)Cn1nc(C)c(NC(=O)COc2ccc(OC)cc2)c1C`, with 4.48%; and `Cc1ccc(C)c(COc2coc(CN3CCN(C(=O)c4ccco4)CC3)cc2=O)c1`, with -95.9%.
As for `Cc1nn(C)c(Cl)c1CN1CCC(CO)(CCOc2ccccc2)CC1`, the “hERG current change (%, negative = inhibition) at 1uM” value is -12.9%.
In the case of `CCOC(=O)c1c(NC(=O)CCS(=O)(=O)c2ccccc2)sc2c1CCN(C(C)C)C2.Cl` it was -64.6%.
With `CCCCNC(=S)NNC(=O)c1cc(C2CC2)nc2ccccc12`, the “hERG current change (%, negative = inhibition) at 1uM” value is given as 13.2%.
Consider `CCOC(=O)C1(CC2CC2)CCN(Cc2cn[nH]c2-c2cccc(F)c2)CC1`, for which the “hERG current change (%, negative = inhibition) at 1uM” value was -57.6%.
In the case of `Cc1ccc(NC(=O)CN2C(=O)NC(C)(c3ccc(Cl)cc3)C2=O)cc1` (stereo not drawn) it was 14.4%; in that of `CCCn1c(=O)c(C(=O)c2ccccc2)nc2ccccc21`, -0.484%.
In the case of `Cc1nc2cc(NC(=O)NCc3ccccc3)ccc2o1` it was 16.2%.
Regarding `Cc1ccc(C(=O)N/C(=C\c2ccccc2)C(=O)NCc2cccnc2)cc1`, the “hERG current change (%, negative = inhibition) at 1uM” value is -41.8%.
As to `COC(=O)c1c(NC(=O)CSc2ncn[nH]2)sc(C)c1C`, the “hERG current change (%, negative = inhibition) at 1uM” value is 11.2%.
Take `COc1ccc(-c2noc3c2-c2nc(-c4ccccc4C)sc2CC3)cc1`: the “hERG current change (%, negative = inhibition) at 1uM” value is 15.4%.
Then `O=C(COc1ccc(Br)cc1CNC1CCCCC1)NCCc1ccccc1`, with -59%; and `CCOc1cccc2sc(N(CCN(CC)CC)C(=O)c3cccc([N+](=O)[O-])c3)nc12.Cl`, with -44.9%.
Then `O=C(Cc1ccc([N+](=O)[O-])cc1)N1CCN(c2ccc([N+](=O)[O-])cc2)CC1`, with -82.5%; and `Cc1cc(OCC(=O)Nc2ccc3oc(-c4ccncc4)nc3c2)ccc1Cl`, with 9.6%.
In the case of `O=C(NCc1ccccc1)c1cnc(-c2ccccn2)nc1C(F)(F)F` it was 9.39%.
In the case of `N=c1c(C(=O)NC2CCCCC2)cc2c(=O)n3ccccc3nc2n1Cc1ccco1`, the “hERG current change (%, negative = inhibition) at 1uM” value is recorded as -59.1%.
In the case of `Cc1ccc([N+](=O)[O-])cc1N/C=C1\CCCCC1=O` it was 16.5%; in that of `O=C(CCC1COc2ccccc2O1)NCC1COc2ccccc2O1` (stereo not drawn), 6.41%.
Consider `Cc1cccc(C(=O)NCCC(=O)NCc2ccccc2F)c1`, for which the “hERG current change (%, negative = inhibition) at 1uM” value turned out to be 5.88%.
For `COC(=O)c1cc(Br)c(=O)n(-c2ccc(OC)cc2)c1`, the “hERG current change (%, negative = inhibition) at 1uM” value is recorded as 5.39%.
Then `O=C(c1cccs1)N1CCCC(N2CCN(c3cccc(C(F)(F)F)c3)CC2)C1` (stereo not drawn), with -8.83%; and `COc1ccc(C(=O)C2CCCN(Cc3cccn3-c3ccc(Cl)cn3)C2)c(OC)c1` (stereo not drawn), with -45.8%.
Then `O=C(CN1CCN(C(=O)c2cncn2-c2ccccc2)CC1)Nc1ccccc1Cl`, with -83.4%.
In the case of `C[N+]1=C(/C=C/Nc2ccccc2)C(C)(C)c2ccccc21.[O-][Cl+3]([O-])([O-])[O-]` it was -62.8%; in that of `N=c1c(C(=O)NC2CCCCC2)cc2c(=O)n3ccccc3nc2n1Cc1cccnc1`, -50.6%; in that of `CCN(CC)CCN(C(=O)C1=COCCO1)c1nc2cc3c(cc2s1)OCO3.Cl`, -63.3%.
In the case of `COc1ccc(C(=O)N2CCN=C2SCc2cccnc2)cc1OC`, the “hERG current change (%, negative = inhibition) at 1uM” value turned out to be 9.25%.
In the case of `O=C(COc1ncnc2cc([N+](=O)[O-])ccc12)N(CCc1ccccc1)Cc1ccccc1` it was 18.9%; in that of `COC(=O)c1ccccc1NC(=O)CN1CCC(C)CC1`, -0.0967%.
Then `CCc1ccc(-c2nc(CN3CCC(C(=O)NCCN(CC)c4ccccc4)CC3)c(C)o2)cc1`, with -15.6%; and `CC1CCN(CCCNC(=O)c2cc3sccc3n2C)CC1`, with -23.6%.
As for `CCNC(=O)N(CCOC)CC1CCCN(C2Cc3ccccc3C2)C1` (stereo not drawn), the “hERG current change (%, negative = inhibition) at 1uM” value is on record as 11.7%.
Then `Cc1ccc(C(=O)N/C(=C\c2sccc2C)C(=O)NCc2ccncc2)cc1`, with -1.07%; and `O=C(COC(=O)CCC(=O)c1ccc(F)cc1)Nc1nnc(-c2ccccc2)o1`, with -0.682%; and `O=C(NCCCn1ccnc1)c1cccc(Br)c1`, with 6.56%.
`O=C(CN1CCOCC1)Nc1ccc(Br)cc1C(=O)c1ccccc1`: the “hERG current change (%, negative = inhibition) at 1uM” value was -3.67%.
Take `O=C(O)C(=O)O.OCC1CCCCN1CC(O)COC(c1ccc(F)cc1)c1ccc(F)cc1` (stereo not drawn): the “hERG current change (%, negative = inhibition) at 1uM” value is -60.9%.
Then `CCN1C(=O)c2ccc(C(=O)NCc3ccco3)cc2C1=O`, with 11%; and `COCCCNC(=O)CCn1c(=O)c2ccccc2n(CC(=O)Nc2cc(Cl)ccc2C)c1=O`, with 2.79%.
On to `COCCCNC(=O)c1ccc2nc(Cc3ccc(OC)cc3)oc2c1`, for which the “hERG current change (%, negative = inhibition) at 1uM” value is 10.8%.
In the case of `O=C(CN1CCN(CCO)CC1)Nc1ccc(Cl)cc1C(=O)c1ccccc1` it was -80.7%; in that of `CCC1=Nc2ccccc2NC2=C1C(=O)CCC2.Cl`, -18.7%; in that of `CCOc1ccc(CN2CCN(C3CCC3)CC2CCO)cc1` (stereo not drawn), 3.11%.
In the case of `CCCn1cc(CN2CCCC(C(=O)c3cccc(OC)c3)C2)c(C)n1` (stereo not drawn) it was -14.5%.
For the compound `O=C(N/C(=C\c1ccccc1)C(=O)N1CCCCC1)c1ccc(Br)o1`, the “hERG current change (%, negative = inhibition) at 1uM” value is listed as -0.538%.
In the case of `O=S(=O)(c1ccc(Cl)cc1)N1CCC2(CC1)OCCO2` it was 2.73%; in that of `CCN1CCN(CC(O)COC(c2ccccc2)c2ccccc2)CC1` (stereo not drawn), 7.15%; in that of `CCc1ccc(CN(C)C(=O)c2cc(COc3cccc(C(F)(F)F)c3)on2)nc1`, 6.84%.
In the case of `CCOC(=O)C1CCN(C(=O)C2CCN(C(=O)c3ccc([N+](=O)[O-])cc3)CC2)CC1` it was -28.2%.
Regarding `COc1ccc(C(=O)CSc2nc(-c3ccccn3)nc(C)c2Cl)cc1`, the “hERG current change (%, negative = inhibition) at 1uM” value is reported as 13%.
